# Results reported in PubChem BioAssay AID1508649 (National Center for Advancing Translational Sciences (NCATS), 2021).
# Hit rate of the full screen: of about 43,000 compounds, about 830 (1.9%) were called active. Another 30% or so got no clear call; they are omitted. Many of the other results were omitted from the sample, so actives are more common in it than they were. Unmarked numbers belong to inactive results. Rule for the calls: active = clear falling dose curves in both reporters; inconclusive = both reporters move, but less clearly or upward; inactive = either reporter flat; the % is the NLuc reporter signal.
# Assay: Cell-based coincidence reporter assay to measure PMP22 gene transcription in S16 Pmp22-F2sN cells - Primary screen
# Settings: S16 Pmp22-F2sN Schwann cells (luciferase reporters placed in the Pmp22 gene), FLuc/NLuc coincidence luminescence, 24 h; series mostly up to 57.5 µM; activity change, negative = inhibition: at the top concentration
# Excerpt: Assay Provider: Jim Inglese Ph.D. National Center for Advancing Translational Science, National Institutes of Health, Rockville, MD CMT is a heterogeneous group of neurological disorders that affect approximately 1 in 2,500 people. In particular, the most common form of CMT, CMT1A is genetically linked to the duplication of the PMP22 gene which leads to Schwann cell overexpression, thus manifesting itself as a typical case of dose-sensitive diseases. To identify small molecule compounds that can mediate the expression of PMP22 we developed a phenotypic assay screening strategy by utilizing genome editing techniques to construct Schwann cell lines containing novel reporter technology to monitor the transcriptional or translational regulation of PMP22. For high sensitivity we use a bioluminescent reporter system embedded in the 3' UTR of the PMP22 gene (S16(c9) Pmp22-F2sN) to identify compounds that inhibit gene expression. […] We can further discriminate the effect of all transcriptionally active molecules on PMP22 translation or stability with an assay that incorporates a short NLuc peptide (HiBiT) at the C-terminus of expressed PMP22 (S16(f8) PMP22-HiBiT) allowing alpha complementation and luminescence detection of membrane-associated PMP22 protein. These assays were screened against the NCATS Sytravon Library Collection. Miniaturization of these assays to 1536-well plate format for quantitative high throughput screening (qHTS) yielded rich data sets immediately from the qHTS assay (S16(c9) Pmp22-F2sN), when compared with data from a cell viability assay (Cell TiterGlo) to identify compounds that decreased the output signals through cellular toxicity to streamline the selection process of actives for subsequent characterization using the HiBiT assay (S16(f8) PMP22-HiBiT).
# Cell-based coincidence reporter assay to measure PMP22 gene transcription in S16 Pmp22-F2sN cells PROTOCOL TABLE (format as described by Inglese J, Shamu CE and Guy RK. 2007) SEQUENCE No. (e.g., 1, 2, 3, etc.); […] (e.g., Cells, Incubation, Reagent, etc.); VALUE and DESCRIPTION. 1. Cells. Add 500-1,000 cells in 4 uL in growth media (DMEM High Glucose, No Phenol Red media + 10% heat-inactivated FBS + 1% Pen/Strep supplemented media) per well into Greiner 1536-well white/solid bottom high base, TC-treated plates. 2. Compounds. Library compounds and controls added at 23nL per well, transferred by Pin Tool. 3. Incubation. Incubate plates at 37C, 5% CO2, 95% RH for 24 h. 4. Reagent. Add 3.5uL Nano-Glo Dual-Luciferase Reporter Assay System reagent 1: Lysis and FLuc reagent per well of Greiner 1536-well plates. 5. Incubation. Incubate plates at room temperature for 10 min., protect from light. 6. Detector. FLuc luminescence measured using CCD-based camera (Viewlux). 7. Reagent. Add 3.5uL Nano-Glo Dual-Luciferase Reporter Assay System reagent 2: Stop&Glo reagent per well of Greiner 1536-well plates. 8. Incubation. Incubate plates at room temperature for 10 min., protect from light. 9. Detector. NLuc luminescence measured using CCD-based camera (Viewlux). NOTES (numbers refer to Sequence numbers above; values are from representative experiments) 6. Luminescence Read #1 (FLuc): Clear filter; Exposure = 10 sec, Gain = High, Speed = Slow, Binning = 2X 9. Luminescence Read #2 (NLuc): Clear filter; Exposure = 1 sec, Gain = High, Speed = Slow, Binning = 2X REFERENCES: 1. Inglese J, Shamu CE and Guy RK, Reporting data from high throughput screening of small molecule libraries, Nature Chemical Biology, 2007, 3(8): 438-441. doi.org/10.1038/nchembio0807-438 2. Yasgar A, Shinn P, Jadhav A, Auld DS, Michael S, Zheng W, Austin CP, Inglese J and Simeonov A, Compound Management for Quantitative High-Throughput Screening. J. Assoc. Lab. Auto., 2008, 13: 79-89. doi: 10.1016/j.jala.2007.12.004
# % is set by controls: 0 for no effect and ±100 for the full control effect; potency is the fitted concentration of half-maximal effect.
SMILES,Potency,"activity change, negative = inhibition [%]"
O=C(Nc1ccc(F)cc1F)c1ccc2c(=O)n3c(nc2c1)CCCCC3,,-12.8
CCC1CCCCN1CCCNC(=O)c1cc2c(Cl)nc3ccccc3c2s1 (stereo not given),17.8 µM (active),
CCOC(=O)c1c(C)[nH]c(C)c1S(=O)(=O)N(C)CC(=O)N1CCN(c2ccccc2)CC1,,-18.3
Cc1cccc(NC(=O)CN(c2ccc(C(C)C)cc2)S(=O)(=O)c2c(C)nn(C)c2C)c1C,,-1.83
Cc1ccc2ncc(C(=O)Nc3ccc(OC(F)(F)F)cc3)c(=O)n2c1,,-9.44
O=C(NCCCN1CCN(c2cccc(Cl)c2)CC1)c1nnc(Cc2ccc(F)cc2Cl)o1,18.9 µM (active),
Cc1cc2oc(C(=O)N(Cc3ccc(Cl)cc3)Cc3ccco3)c(C)c2cc1Cl,,-4.49
Cc1c(Cl)cccc1NC(=O)Cn1cc(C(=O)c2cccs2)c2ccccc21,8.91 µM (active),
Cc1ccc2oc(C(=O)Nc3ccc(S(=O)(=O)N4CCCCCC4)cc3)cc(=O)c2c1,,-11
COc1ccc(NS(=O)(=O)c2cc3c(cc2C)N(C(C)=O)CCO3)cc1,,-6.59
Cc1cccc(NC(=O)CSc2nc(-c3ccco3)cc(C(F)(F)F)n2)c1C,,-2.59
CCc1ccc(NC(=O)c2nn(-c3ccc(C)cc3)c(=O)n(C)c2=O)cc1,,4.83
COc1cc(OC)c(NC(=O)c2nc(-c3ccncc3)no2)cc1Cl,,-11.9
Cc1ccccc1CNC(=O)CSc1nnc(C)c2c(C)n(-c3ccccc3)nc12,16.8 µM (active),
Cc1ccc2nc(COc3cccc(NC(=O)Nc4ccc(C)c(Cl)c4)c3)cc(=O)n2c1,,-3.59
Cc1ccc(C)c(N2CCN(Cc3nnc(-c4ccccc4)o3)CC2)c1,,-22.9
Cc1cc(C)cc(NC(=O)CCS(=O)(=O)c2cc3c4c(c2)CCN4C(=O)CC3)c1,,-4.74
O=C(CSc1nnc(-c2ccccc2F)o1)Nc1cccc(C(F)(F)F)c1,,5.33
Cc1ccc(C)c(N2CCN(C(=O)CCc3c(C)nc4c(c3C)c(=O)n(C)c(=O)n4C)CC2)c1,,-34.2
Cc1ccc(Cn2c(C)c3cnn(CC(=O)NCc4ccccc4)c(=O)c3c2C)cc1,8.43 µM (active),

SMILES,Potency,"activity change, negative = inhibition [%]"
CCCN(CCC)CCCNC(=O)Cn1ncc2c3ccccc3n(Cc3ccccc3)c2c1=O,,-19.1
CCOC(=O)c1[nH]c(C)c(CCC(=O)N2CCN(c3ccccc3)CC2)c1C,,-2.38
COc1cccc(C(=O)N(Cc2cccc(Cl)c2)Cc2ccco2)c1,,-23.2
COc1ccc(C(=O)N2CCC(c3nc4ccccc4o3)CC2)cc1,,-2.94
O=C(Cn1nc(Cc2cccnc2)c2ccccc2c1=O)N1CCN(c2ccccc2F)CC1,,-3.71
CCOc1ccc(N2CC(c3nc4ccccc4n3CCOc3ccc(OC)cc3)CC2=O)cc1 (stereo not given),,-6.83
COc1ccc(-c2nc(S(=O)(=O)c3ccccc3)c(N3CCCCC3)o2)cc1,,-26.4
Cc1ccc(-c2cc(C(F)(F)F)c(C#N)c(SCC(=O)Nc3ccccc3)n2)cc1,,3.61
COc1cccc(NC(=O)C(=O)NCC(c2ccc3c(c2)OCO3)N2CCN(C)CC2)c1 (stereo not given),,-29.9
Cc1cc(-c2ccccc2)n2nc(-c3ccccc3)cc2n1,,24.1
CCOC(=O)c1c(NC(=O)c2cc(-c3ccc(Cl)cc3)on2)sc2c1CCCC2,,-8.48
Brc1ccc(-c2noc(-c3ccccc3)n2)o1,,-13.7
Cc1ccc(CSc2oc(-c3cccs3)nc2S(=O)(=O)c2ccc(C)cc2)cc1,,8.14
Cc1cccc(C(=O)Nc2ccc(-c3nc4ncccc4o3)cc2C)c1,,-4.56
Cc1ccc(-n2c(=O)c3cccnc3n2CC(=O)NCc2ccc(F)cc2)cc1C,,-10.6
CCS(=O)(=O)c1nc(S(=O)(=O)c2ccc(C)cc2)c(NCc2ccc(Cl)cc2)s1,,-7.32
CSc1oc(-c2cccs2)nc1S(=O)(=O)c1ccc(Br)cc1,,49.8
Cc1ccc(CNC(=O)c2c(O)nc3c(C)cccn3c2=O)cc1,,25.4
Cc1ccc(OCCSc2nc3ccc(NC(=O)COc4ccc(C)cc4)cc3s2)cc1,8.91 µM (active),
COc1ccc(-c2cc(C(=O)NCc3cc(OC)c(OC)c(OC)c3)[nH]n2)cc1,,-8.61

SMILES,Potency,"activity change, negative = inhibition [%]"
CCOC(=O)c1scc(-c2ccccc2)c1S(=O)(=O)Nc1ccccc1F,,-0.485
CCN(CC)C(=O)CSc1nc2ccsc2c(=O)n1Cc1ccccc1Cl,,-22.1
O=C(NCCCc1ccccc1)c1ccc2c(c1)sc1nc(-c3ccc(F)cc3)cn12,,-12.4
Cc1cc(F)ccc1NC1(c2ccccc2)C(=O)c2ccccc2C1=O,,-17.3
CCCCOc1ccc(Cn2c(=O)oc3ccc(C)cc32)cc1OC,,-12.8
O=C(CCS(=O)(=O)c1ccccc1)N(Cc1cccnc1)c1nc2c(F)cccc2s1,10.6 µM (active),
CCCN1C(=O)C(O)(CC(=O)c2ccc(CC)cc2)c2cc(Br)ccc21 (stereo not given),12.6 µM (active),
O=C(CSc1oc(-c2ccco2)nc1S(=O)(=O)c1ccc(Cl)cc1)c1ccccc1,,-14.8
Fc1cccc(-n2ncc3c2ncn2nc(-c4ccccc4Cl)nc32)c1,,1.98
O=c1c2cccnc2n(Cc2cccc(F)c2)c(=O)n1Cc1ccccc1Cl,,14.6
Cc1c(-c2nc(-c3ccc4c(c3)OCO4)no2)nnn1-c1ccc(Br)cc1F,,-12.3
COc1cccc(NC(=O)N(Cc2cn(C)c3ccccc23)C2CCCCCC2)c1,10.6 µM (active),
CCOC(=O)C1CCN(C(=O)CSc2c3c(nc4ccc(Cl)cc24)CCCC3)CC1,18.9 µM (active),
Cc1cc(N2CCN(c3cccc(C(F)(F)F)c3)CC2)n2nc(-c3ccccc3)nc2n1,,4.74
COc1cc(NC(=O)NCC2CCN(Cc3ccc(C)cc3)CC2)cc(OC)c1OC,,-8.67
CCOC(=O)C1CCCN(C(=O)c2ccc3c(c2)sc2nc(-c4ccc(CC)cc4)cn23)C1 (stereo not given),,-68.5
Cc1cccc(Nc2cc(C)nc(-n3nc(C)cc3C)n2)c1,9.15 µM (active),
COc1ccc(OC)c(CCNC(=O)CCCn2c(=O)c3cccn3c3cccnc32)c1,,-47.8
CCOC(=O)c1ccc(NC(=O)Cn2c(=O)n(-c3ccc(C)cc3)c(=O)c3c2cnn3C)cc1,,3.69
O=C(Nc1ccc(F)cc1F)c1cnn(-c2ccc(F)cc2)c1-n1cccc1,,1.78
